{"source": "PubChem BioAssay (EPA / NIEHS)", "note": "Several values for one entry are separate records, joined by “and”; a condition that tells them apart may be missing. Equal values may be shown once. A structure can be active in one record and inactive in another. Activity calls are given as the source filed them. Rule for the calls: active = hit-call score of the fitted dose curve at least 0.9, where 1 is the maximum; inactive = score below 0.9.", "data": [{"read-out": "Vascular cell adhesion molecule 1 (VCAM1), VCAM1 (gene 7412)", "assay": "BSK_4H_VCAM1: BioMAP Diversity Plus: 4H Assay for Vascular cell adhesion molecule 1 (VCAM1) Biomarker Activity (AID 2283033);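 for outcome: cell-surface VCAM-1 protein measured by ELISA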", "conditions": "primary human endothelial cells (HUVEC); actives raise or lower the signal", "method_in_brief": "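ELISA read-out of VCAM-1 on human umbilical vein endothelium 24 hours after chemical dosing; gain or loss of signal was fitted relative to DMSO, with sulforhodamine B staining of parallel cultures flagging overt cytotoxicity.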", "values": [{"compound": "CCCCCCCCCCCCN1CCCC1=O", "AC50": "34.2 µM (active)"}, {"compound": "CCCOC(=O)c1ccc(O)cc1", "outcome": "inactive"}, {"compound": "CC(=O)NC1(c2cccc(F)c2)CCN(CC[C@@]2(c3ccc(Cl)c(Cl)c3)CN(c3ccccc3)C(=O)CO2)CC1", "AC50": "27.8 µM (active)"}, {"compound": "CCc1nn(C2CCCCC2)c2cc(C3(C#N)CCC(C(=O)O)CC3)ccc12", "note": "(stereo unspecified)", "AC50": "27 µM (active)"}, {"compound": "ClC1=C(Cl)C(Cl)(Cl)C(Cl)=C1Cl", "AC50": "6.5 µM (active)"}, {"compound": "C[C@@H]1C[C@H]2[C@@H]3CCC4=CC(=O)C=C[C@]4(C)[C@@]3(F)[C@@H](O)C[C@]2(C)[C@@]1(O)C(=O)COP(=O)(O)O", "outcome": "inactive"}, {"compound": "CCCCCCCCC(=O)O", "outcome": "inactive"}, {"compound": "NC(=O)N1C(=O)C(C(=O)c2cc(Cl)cs2)c2cc(F)c(Cl)cc21", "note": "(stereo unspecified)", "AC50": "24.5 µM (active)"}, {"compound": "CC(C)(C)CC(C)(C)c1ccc(O)c(-n2nc3ccccc3n2)c1", "outcome": "inactive"}, {"compound": "c1ccc2c(c1)ccc1ccccc12", "outcome": "inactive"}, {"compound": "CN1CCC[C@H]1c1cccnc1", "outcome": "inactive"}, {"compound": "CCOC(=O)CC(O)(CC(=O)OCC)C(=O)OCC", "outcome": "inactive"}, {"compound": "O=c1c(-c2ccc(O)cc2)coc2cc(O)ccc12", "outcome": "inactive"}, {"compound": "CCCCCCCCCCCCCC[N+](C)(C)C", "AC50": "2.83 µM (active)"}, {"compound": "CCCCCCCCOC(=O)CCCCCCCCC(=O)OCCCCCCCC", "outcome": "inactive"}, {"compound": "OC1CCCCC1", "outcome": "inactive"}, {"compound": "CCc1ccc(CCOc2ccc(CC3SC(=O)NC3=O)cc2)nc1", "note": "(stereo unspecified)", "outcome": "inactive"}, {"compound": "COCC(C)OCC(C)O", "note": "(stereo unspecified)", "outcome": "inactive"}, {"compound": "N#C[C@@H]1CC(F)(F)CN1C(=O)CNC1CC2CCC(C1)N2c1ncccn1", "note": "(stereo partly specified)", "outcome": "inactive"}, {"compound": "CCCCCCCCCCCCCCCS(=O)(=O)Oc1ccccc1", "outcome": "inactive"}, {"compound": "CCN(CC)CCNc1ccc(CNC=O)c2sc3ccc(OC)cc3c(=O)c12", "AC50": "30.7 µM (active)"}, {"compound": "CCCOc1sc(C(=O)N2CCC(c3cc(CN)ccc3F)CC2)c(C)c1Br", "AC50": "8.01 µM (active)"}, {"compound": "OCCC(F)(F)C(F)(F)C(F)(F)C(F)(F)C(F)(F)C(F)(F)C(F)(F)C(F)(F)F", "AC50": "41.3 µM (active) and 22.7 µM (active)", "outcome": "inactive"}, {"compound": "c1ccc2cc3c(ccc4ccccc43)cc2c1", "outcome": "inactive"}, {"compound": "CC(O)CO", "note": "(stereo unspecified)", "outcome": "inactive"}, {"compound": "C=C(C)C(=O)OCCC(F)(F)C(F)(F)C(F)(F)C(F)(F)C(F)(F)C(F)(F)F", "outcome": "inactive"}, {"compound": "NC(=O)N(O)[C@@H]1C=C[C@H](Oc2cccc(Oc3ccc(F)cc3)c2)C1", "outcome": "inactive"}, {"compound": "CC[C@H](C)[C@@H](C(=O)O)n1sc2ccccc2c1=O", "outcome": "inactive"}, {"compound": "Cc1oc(-c2ccccc2)nc1CCOc1ccc(C[C@H](Nc2ccccc2C(=O)c2ccccc2)C(=O)O)cc1", "AC50": "33.5 µM (active)"}, {"compound": "CC#C[C@]1(O)CC[C@H]2[C@@H]3CCC4=CC(=O)CCC4=C3[C@@H](c3ccc(N(C)C)cc3)C[C@@]21C", "AC50": "26.4 µM (active)"}, {"compound": "COCC(C)O", "note": "(stereo unspecified)", "outcome": "inactive"}, {"compound": "COC(=O)CCCCC(=O)OC", "outcome": "inactive"}]}, {"read-out": "Interferon-gamma inducible Protein 10 (IP10), CXCL10 (gene 3627)", "assay": "BSK_BE3C_IP10: BioMAP Diversity Plus: BE3C Assay for Interferon-gamma inducible Protein 10 (IP10) Biomarker Activity (AID 2283034)", "conditions": "primary human bronchial epithelial cells; actives raise or lower the signal", "method_in_brief": "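Chemical is dosed onto human lung bronchial epithelial primary cells, cultures are incubated 24 h, and IP-10 is then quantified by ELISA. Gain or loss of signal is fitted in both directions relative to DMSO.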", "values": [{"compound": "CCCCCCCCCCCCN1CCCC1=O", "AC50": "30.6 µM (active)"}, {"compound": "CCCOC(=O)c1ccc(O)cc1", "outcome": "inactive"}, {"compound": "CC(=O)NC1(c2cccc(F)c2)CCN(CC[C@@]2(c3ccc(Cl)c(Cl)c3)CN(c3ccccc3)C(=O)CO2)CC1", "AC50": "26 µM (active)"}, {"compound": "CCc1nn(C2CCCCC2)c2cc(C3(C#N)CCC(C(=O)O)CC3)ccc12", "note": "(stereo unspecified)", "AC50": "15.2 µM (active)"}, {"compound": "ClC1=C(Cl)C(Cl)(Cl)C(Cl)=C1Cl", "AC50": "6.61 µM (active)"}, {"compound": "C[C@@H]1C[C@H]2[C@@H]3CCC4=CC(=O)C=C[C@]4(C)[C@@]3(F)[C@@H](O)C[C@]2(C)[C@@]1(O)C(=O)COP(=O)(O)O", "outcome": "inactive"}, {"compound": "CCCCCCCCC(=O)O", "outcome": "inactive"}, {"compound": "NC(=O)N1C(=O)C(C(=O)c2cc(Cl)cs2)c2cc(F)c(Cl)cc21", "note": "(stereo unspecified)", "AC50": "6.63 µM (active)"}, {"compound": "CC(C)(C)CC(C)(C)c1ccc(O)c(-n2nc3ccccc3n2)c1", "outcome": "inactive"}, {"compound": "c1ccc2c(c1)ccc1ccccc12", "outcome": "inactive"}, {"compound": "CN1CCC[C@H]1c1cccnc1", "outcome": "inactive"}, {"compound": "CCOC(=O)CC(O)(CC(=O)OCC)C(=O)OCC", "outcome": "inactive"}, {"compound": "O=c1c(-c2ccc(O)cc2)coc2cc(O)ccc12", "outcome": "inactive"}, {"compound": "CCCCCCCCCCCCCC[N+](C)(C)C", "AC50": "3.88 µM (active)"}, {"compound": "CCCCCCCCOC(=O)CCCCCCCCC(=O)OCCCCCCCC", "outcome": "inactive"}, {"compound": "OC1CCCCC1", "outcome": "inactive"}, {"compound": "CCc1ccc(CCOc2ccc(CC3SC(=O)NC3=O)cc2)nc1", "note": "(stereo unspecified)", "outcome": "inactive"}, {"compound": "COCC(C)OCC(C)O", "note": "(stereo unspecified)", "outcome": "inactive"}, {"compound": "N#C[C@@H]1CC(F)(F)CN1C(=O)CNC1CC2CCC(C1)N2c1ncccn1", "note": "(stereo partly specified)", "outcome": "inactive"}, {"compound": "CCCCCCCCCCCCCCCS(=O)(=O)Oc1ccccc1", "outcome": "inactive"}, {"compound": "CCN(CC)CCNc1ccc(CNC=O)c2sc3ccc(OC)cc3c(=O)c12", "AC50": "14.3 µM (active)"}, {"compound": "CCCOc1sc(C(=O)N2CCC(c3cc(CN)ccc3F)CC2)c(C)c1Br", "AC50": "9.51 µM (active)"}, {"compound": "OCCC(F)(F)C(F)(F)C(F)(F)C(F)(F)C(F)(F)C(F)(F)C(F)(F)C(F)(F)F", "AC50": "12.7 µM (active) and 17.9 µM (active)", "outcome": "inactive"}, {"compound": "c1ccc2cc3c(ccc4ccccc43)cc2c1", "outcome": "inactive"}, {"compound": "CC(O)CO", "note": "(stereo unspecified)", "outcome": "inactive"}, {"compound": "C=C(C)C(=O)OCCC(F)(F)C(F)(F)C(F)(F)C(F)(F)C(F)(F)C(F)(F)F", "outcome": "inactive"}, {"compound": "NC(=O)N(O)[C@@H]1C=C[C@H](Oc2cccc(Oc3ccc(F)cc3)c2)C1", "AC50": "30.7 µM (active)"}, {"compound": "CC[C@H](C)[C@@H](C(=O)O)n1sc2ccccc2c1=O", "outcome": "inactive"}, {"compound": "Cc1oc(-c2ccccc2)nc1CCOc1ccc(C[C@H](Nc2ccccc2C(=O)c2ccccc2)C(=O)O)cc1", "AC50": "2.55 µM (active)"}, {"compound": "CC#C[C@]1(O)CC[C@H]2[C@@H]3CCC4=CC(=O)CCC4=C3[C@@H](c3ccc(N(C)C)cc3)C[C@@]21C", "AC50": "36.7 µM (active)"}, {"compound": "COCC(C)O", "note": "(stereo unspecified)", "outcome": "inactive"}, {"compound": "COC(=O)CCCCC(=O)OC", "outcome": "inactive"}]}]}
